Tau FP inhib = qHTS for Inhibitors of Tau Fibril Formation, Fluorescence Polarization; K18 P301L tau heparin fibrillization, Alexa594 FP, 6 h; Potency, µM (doses to about 57.7 µM), without a hit: at the highest dose activity, negative = inhibition, usual class: inhibitors; 280,000 tested, 0.39% active; also: nearly all actives have a fitted effect of over 55% in size
Target sequence (P10636 561-689 P618L limits assumed): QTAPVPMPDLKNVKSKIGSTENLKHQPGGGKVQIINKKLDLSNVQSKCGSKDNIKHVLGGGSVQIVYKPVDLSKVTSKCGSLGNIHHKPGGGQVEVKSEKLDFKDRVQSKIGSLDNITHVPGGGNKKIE
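Steps: dispense K18 P301L tau (15 uM plus 0.24 uM Alexa 594 tracer, final) in pH 7 sodium acetate; add compound; add heparin (20 uM final); incubate 6 hr, 37 C; add ThT (30 uM final); after 1 hr ambient, read FP.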
Tau fluor cs = Counterscreen qHTS for Inhibitors of Tau Fibril Formation, Fluorescence Polarization; tau K18 P301L Alexa594 fluorescence, heparin fibrillization; Potency, µM (titrated, usually from 57.7 µM), for the others: at the top dose activity change, negative = decrease; 280,000 tested, 0.93% active; AID 1463, 2008; also: nearly all actives have a fitted effect of over 55% in size
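Human K18 P301L tau (15 uM unlabeled plus 0.24 uM Alexa 594-labeled, final) in 100 mM sodium acetate pH 7 was mixed with compound and 20 uM heparin and incubated 6 hr at 37 C.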
Tau ThT inhib = qHTS for Inhibitors of Tau Fibril Formation, Thioflavin T Binding. Potency, µM (highest dose often 57.4 µM), without a hit: top-dose activity, negative = inhibition, hits mostly inhibitors. recombinant tau K18 P301L (four-repeat tau fragment), heparin-induced fibrillization, ThT fluorescence. AID 1460, 2008. 270,000 tested, 2.1% active. Microtubule-associated protein tau (Homo sapiens), P10636; also: nearly all actives have a fitted effect of over 55% in size
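K18 P301L tau (15 uM + 0.24 uM Alexa 594-tagged), heparin 20 uM, NaOAc pH 7, 6 h 37 C; ThT 30 uM, 1 h RT, ex 450/em 510 nm.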
ALDH1A1 inh = qHTS Assay for Inhibitors of Aldehyde Dehydrogenase 1 (ALDH1A1); Purified ALDH1A1, NADH fluorescence, propionaldehyde substrate; Potency, µM (series often up to 75.3 µM), for inactives: at the highest dose activity, negative = inhibition, actives largely listed as inhibitors; Aldehyde dehydrogenase 1A1 (Homo sapiens), P00352; 220,000 tested, 7.3% active; active = well fitted inhibition curve with a large enough effect, not every such curve was filed as active; inconclusive = small, poorly fitted or top-dose-only effect, or another doubt; inactive = no such curve, though single readings can be large or run the other way;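 also: plate controls were no enzyme wells and a reference inhibitor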
NPSR antagonist = qHTS Assay for Antagonists of the Neuropeptide S Receptor: cAMP Signal Transduction; CHO-NPSR cells, cAMP TR-FRET, antagonist mode; Potency, µM (highest dose often 38.3 µM), inactives show at the top dose activity change, negative = inhibition, actives largely listed as inhibitors; 220,000 tested, 1% active; AID 1461, 2008; also: nearly all actives have a fitted effect of over 50% in size
HPGD inh = qHTS Assay for Inhibitors of HPGD (15-Hydroxyprostaglandin Dehydrogenase); Potency, µM, inactives show at the top dose activity change, negative = inhibition, actives largely listed as inhibitors; purified HPGD, NADH fluorescence kinetic, PGE2 substrate; 150,000 tested, 4.3% active; AID 894, 2007; active = well fitted inhibition curve with a large enough effect, not every such curve was filed as active; inconclusive = small, poorly fitted or top-dose-only effect, or another doubt; inactive = no such curve, though single readings can be large or run the other way
Target sequence (P15428 whole entry, looked up): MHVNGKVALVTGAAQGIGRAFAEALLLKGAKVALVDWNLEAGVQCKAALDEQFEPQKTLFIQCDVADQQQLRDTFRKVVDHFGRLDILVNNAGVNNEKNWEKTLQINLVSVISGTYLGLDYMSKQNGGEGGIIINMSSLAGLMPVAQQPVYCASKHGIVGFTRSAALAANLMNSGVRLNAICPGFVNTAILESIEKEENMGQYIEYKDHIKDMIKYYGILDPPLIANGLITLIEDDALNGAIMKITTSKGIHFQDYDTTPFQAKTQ
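20 nM HPGD preincubated 15 min at room temperature with compound in 50 mM Tris-HCl pH 8, 0.01% Tween 20. Started with 1 mM NAD+ and 30 uM prostaglandin E2; NADH fluorescence (360/450 nm) read 5 times over 30-s intervals, last minus first.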
* = called active by the depositor; ? = inconclusive; . = no result shown; [ ] = another dose, or the depositor's remark. This is a sample that favours compounds with a hit; in the whole collection about 9.5% have one here. Unless noted, calls follow the shape of the dose curve; as a rule, active = well fitted curve in the direction sought with a large enough effect; inconclusive = small, poorly fitted or top-dose-only effect, or another doubt; inactive = no such curve, though single readings can be large; an effect the other way counts as inactive or inconclusive. Unless noted, % is scaled to controls: 0 for no effect and ±100 for the full control effect; potency is read from the fitted curve at half-maximal effect.

SMILES	Tau FP inhib	Tau fluor cs	Tau ThT inhib	ALDH1A1 inh	NPSR antagonist	HPGD inh
CCN(CC)c1ccc(C=C2C(=O)OC(c3ccccc3)OC2=O)cc1 (stereo not drawn)	-16%	1%	6%	0.28µM*	-4%	.
COc1ccc(NC2=Nc3cccc4cccc2c34)cc1	?	?	13µM*	-13%	-40%	-12%
COC(=O)[C@@]1(Cc2ccc(F)cc2)[C@H]2c3cc(C(=O)N(C)C)n(Cc4ccccc4)c3C[C@H]2CN1C(=O)c1ccccc1	-3%	-14%	?	6%	-50%	-15%
CCOC(=O)c1cnc(/N=C/N(C)C)s1	-1%	-6%	-1%	0%	7%	.
CCOC(=O)CSc1nc2c(sc(=S)n2Cc2ccco2)c(=O)n1-c1ccc(F)cc1	-2%	-10%	3%	-15%	?	-16%
CCC(C)(C)n1nnnc1C(c1ccc2ncccc2c1)N1CCN(Cc2ccc3c(c2)OCO3)CC1 (stereo not drawn)	-3%	-8%	-13%	9%	7.9µM*	-1%
CCOc1cc(/C=N/Nc2nc(-c3cccc(S(=O)(=O)N4CCCC4)c3)cs2)ccc1O	14%	10µM*[quencher]	?	?	-20%	?
O=C(CSc1nc2ccccc2o1)N1CCCC1	2%	3%	-4%	-2%	-10%[46.1 µM]	25µM*
CCNC(=S)Nc1cc(OCC)c(NC(=O)c2ccco2)cc1OCC	1%	-1%	8%	?	-10%	-21%
CSc1nsc(SCC(=O)N2CCc3ccccc32)n1	-7%	-11%	?	?	-19%[46.1 µM]	-22%
CN(C)S(=O)(=O)c1cccc(-c2nnc(SCc3cc(Cl)cc4c3OCOC4)n2N)c1	-9%	-17%	-22%	25µM*	-3%[46.1 µM]	7.1µM*
O=c1cc(-c2ccc(O)cc2)oc2cc(O[C@H]3OC(CO)C(O)C(O)C3O)cc(O)c12 (stereo partly drawn)	-9%	-10%	-3%	-1%	.	-8%
CCOc1ccc(-c2cc(NC(=O)c3cccc(Cl)c3)c(C(=O)OC)s2)cc1	2%	-9%	-5%	.	.	.
O=C(COc1ccc(F)cc1)Nc1nnc(S(=O)(=O)N2CCc3ccccc32)s1	-2%	-26%	2.8µM*	.	.	.
Cc1c(NC(=O)Nc2ccc(Cl)c(Cl)c2)sc2nc3n(c(=O)c12)CCC(C)CC3 (stereo not drawn)	?	?	-1%	.	.	.
O=C1C2C(C(=O)N1/N=C/c1ccc(N3CCCCC3)o1)C1C=CC2C12CC2 (stereo not drawn)	12%	5%	5%	8.9µM*	-21%	-17%
CC(CCc1ccccc1)NC(=O)Cn1c(=O)nc(-c2ccccc2)c2cc(Cl)ccc21 (stereo not drawn)	-6%	-14%	-12%	.	.	.
CCOc1ccc(CCNC(=O)CSc2nn(-c3ccc(C)c(Cl)c3)c(=S)s2)cc1OCC	6%	4%	7%	28µM*	-19%[46.1 µM]	-25%
O=C(OCC(=O)c1cccs1)c1ccccc1	-4%	4%	5%	13µM*	-12%[46.1 µM]	14µM*
CCC(C)N1C(=O)CN(C2CCCCCC2)C(=O)C1c1ccccc1F (stereo not drawn)	7%	-1%	-2%	16µM*	-20%	.
Cc1ccc(OCC(=O)Nc2ccc3nc(SCC(=O)N4CCCC4)sc3c2)cc1	8%	-17%	?	.	.	.
COc1cc(/C=N/NC(=O)CC2(C)OCCCO2)ccc1OCc1ccccc1	1%	3%	-14%	11µM*	4%	?
O=C(CSc1ncc(-c2ccccc2)nn1)NCc1ccco1	-4%	-4%	-7%	-3%	-3%[46.1 µM]	-24%
CCOC(=O)c1c(NC(=O)CC)sc(C(=O)N2CCCCC2)c1C	8%	-4%	-10%	?	-21%[46.1 µM]	28µM*
COc1ccc(CC(=O)Nc2ccc(S(=O)(=O)Nc3cc(C)on3)cc2)cc1OC	-14%	-13%	-17%	-1%	-10%[46.1 µM]	.
SMILES	Tau FP inhib	Tau fluor cs	Tau ThT inhib	ALDH1A1 inh	NPSR antagonist	HPGD inh
Cn1c(Cn2nnc3ccccc32)nnc1SCC(=O)N1c2ccccc2Sc2ccccc21	-8%	-1%	-5%	5%	-23%[46.1 µM]	-10%
CCCn1nc([N+](=O)[O-])c(C(C#N)c2nc3ccccc3o2)c(Cl)c1=O (stereo not drawn)	?	14µM*[quencher]	7.1µM*	?	?	-15%
Cc1cc(Nc2ccccc2F)n2ncnc2n1	-8%	3%	-4%	8%	6%[46.1 µM]	-3%
COc1ccc(NC(=O)C2CCN(C(=O)c3ccc(OC)cc3)CC2)cc1	3%	4%	0%	-4%	-2%[46.1 µM]	-10%
OCC1OC([S-])[C@H](O)C(O)C1O.[Au+] (stereo partly drawn)	?	-27%	?	?	.	-25%
Cc1cc(C)cc(NC(=O)CCS(=O)(=O)c2cccc3nsnc23)c1	?	-23%	-15%	.	.	.
CC(C)N1C(=O)c2ccc(C(=O)O)cc2C1=O	1%	-10%	-10%	-9%	-1%[46.1 µM]	-8%
CC1=C(C#N)C(=O)NC(=O)/C1=C\c1ccc(-c2ccc(C)cc2[N+](=O)[O-])o1	?	?	16µM*	13µM*	-14%	.
CCOC(=O)c1ccc(N2NC(=O)/C(=C/c3ccc(OC(=O)c4ccco4)c(OC)c3)C2=O)cc1	9%	?	22µM*	?	?	13µM*
O=C(O)c1cc(NN=Nc2ccc(Br)cc2)cc([N+](=O)[O-])c1	1%	-28%	14µM*	6.3µM*	33%	.
CCOC(=O)c1ccc(NS(=O)(=O)c2ccc3[nH]c4c(c3c2)CCCCC4)cc1	?	6.3µM*[quencher]	-7%	.	.	.
O=C(CCc1ccccc1)Nc1nc2c(F)cc(F)cc2s1	-8%	-11%	.	.	-5%	.
COC(=O)C(Nc1ccccc1Cl)(c1cc(C)c(O)c(C)c1)C(F)(F)F (stereo not drawn)	?	?	-17%	12%	?	-14%
COc1ccccc1Nc1nnc(SCC2CCCCO2)s1 (stereo not drawn)	15%	-2%	0%	32µM*	-3%	.
COc1cc(Br)cc2cc(C(=O)N3CCCCC3C)c(=O)oc12 (stereo not drawn)	2%	-6%	-14%	?	-10%[46.1 µM]	13µM*
CC1(C)OC(=O)N(CCc2ccccc2)C1(C)O (stereo not drawn)	4%	5%	-4%	2%	-1%[46.1 µM]	-12%
O=C(O)C1CC=CCC1C(=O)Nc1cccc(F)c1 (stereo not drawn)	0%	2%	2%	28µM*	-3%[46.1 µM]	-21%
O=C(NCc1ccco1)c1ccccc1Br	0%	0%	-7%	9%	-9%[46.1 µM]	2µM*
O=C(CSCc1c(Cl)cccc1Cl)NCc1ccco1	-2%	-5%	-13%	?	-5%[46.1 µM]	8.9µM*
COc1ccc(C)cc1NC(=O)C(=O)NCc1ccncc1	-3%	-15%	-12%	18µM*	-10%[46.1 µM]	.
